# From the supplement of paper PMC3334620
# The full ranking holds about 33,000 sequences; the median of “E-score (-0.5 to 0.5)” is about -0.012, and the highest 2% start at about 0.29. For the sample, the highest values were picked, then their nearest neighbours and some sequences at random.
# Target: T1, Ybr033w (UniProt P38073)
# T1 sequence: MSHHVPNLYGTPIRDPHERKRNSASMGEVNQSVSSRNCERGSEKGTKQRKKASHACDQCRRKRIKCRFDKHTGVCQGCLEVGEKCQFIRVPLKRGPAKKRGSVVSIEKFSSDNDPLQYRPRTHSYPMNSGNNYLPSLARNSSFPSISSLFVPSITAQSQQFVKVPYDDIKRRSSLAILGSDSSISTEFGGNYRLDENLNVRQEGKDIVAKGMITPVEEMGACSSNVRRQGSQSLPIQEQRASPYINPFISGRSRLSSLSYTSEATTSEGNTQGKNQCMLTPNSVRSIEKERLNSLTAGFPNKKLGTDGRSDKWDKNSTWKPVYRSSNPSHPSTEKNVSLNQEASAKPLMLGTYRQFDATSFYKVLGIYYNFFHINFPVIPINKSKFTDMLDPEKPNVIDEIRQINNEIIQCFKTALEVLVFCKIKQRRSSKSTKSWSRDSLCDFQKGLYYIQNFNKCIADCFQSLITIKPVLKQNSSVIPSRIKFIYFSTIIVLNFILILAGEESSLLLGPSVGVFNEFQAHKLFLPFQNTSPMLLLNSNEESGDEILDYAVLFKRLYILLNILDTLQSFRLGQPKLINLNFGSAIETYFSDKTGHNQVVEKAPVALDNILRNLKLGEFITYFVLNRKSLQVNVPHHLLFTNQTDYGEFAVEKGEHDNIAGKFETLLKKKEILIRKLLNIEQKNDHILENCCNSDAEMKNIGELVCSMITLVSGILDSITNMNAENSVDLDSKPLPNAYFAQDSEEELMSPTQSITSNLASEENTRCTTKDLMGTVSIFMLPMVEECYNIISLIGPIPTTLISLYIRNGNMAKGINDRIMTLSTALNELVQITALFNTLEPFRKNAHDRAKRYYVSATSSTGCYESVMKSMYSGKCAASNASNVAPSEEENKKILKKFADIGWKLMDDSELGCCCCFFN
# Test: PBM E-score (8-mer binding enrichment) (E-score (-0.5 to 0.5)); higher = stronger / more preferred TF binding
# Conditions: protein concentration: 200 nM; construct: GST-full length
# Procedure: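 Universal 'all 10-mer' protein binding microarrays (Agilent AMADID 015681) probed with GST-tagged S. cerevisiae TFs (full-length or DBD) made by in vitro transcription/translation (PURExpress), about 100-200 nM. Bound TF was detected with fluorescent anti-GST. Each ungapped 8-mer (which stands for itself and its reverse complement) is scored by the PBM enrichment score (E-score), a modified Wilcoxon-Mann-Whitney statistic from -0.5 to +0.5, computed with the Universal PBM Analysis Suite. Scale: above 0.35 generally sequence-specific binding.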
row,Sequence,PBM E-score
1,AAAAAAGT,0.353
2,CATTAAAC,0.13
3,ACTATTTA,0.235
4,GATTAAGC,0.104
5,AAATAGTT,0.227
6,CAATATTC,0.219
7,CGGAAGAC,0.00735
8,TATTTGGA,0.082
9,AACTTATA,0.353
10,AATTCCGT,0.312
11,GAGAGTCA,-0.0369
12,AATCTCAA,0.0508
13,CAGATCGC,-0.164
14,GATTTCCC,0.0546
15,AGTCCAGC,-0.114
16,GACATTAA,0.166
17,CAGACGAG,-0.108
18,ATATTACC,0.227
19,GAGAGCTC,-0.197
20,AGCTCTGC,-0.255
21,AGACAAAT,0.129
22,AGGAAAAT,0.379
23,ACAACTGT,0.106
24,ACTGCCAT,0.00233
25,ATAATCCC,0.189
26,ATCTCATG,0.0775

row,Sequence,PBM E-score
1,ATAGATAA,0.28
2,CATACCCG,-0.165
3,GGGATTAC,-0.103
4,CTCCGTTC,-0.0235
5,ATAATTCG,0.294
6,AATTCTCA,0.204
7,ATTAATGG,0.289
8,ATATAAAC,0.142
9,GTCCAGAC,-0.308
10,GGGGCTCA,-0.219
11,TTATATAA,0.411
12,AAAGGAAA,0.303
13,ATGACGCA,-0.0224
14,ATATAGGG,-0.00433
15,AGGAAATG,0.146
16,AATTTAGT,0.241
17,GCGGAAAC,-0.191
18,AAAATCAG,0.188
19,CATATCAG,0.0658
20,TGATAAAA,0.299
21,CAATATAC,0.0977
22,ACCTCAGG,-0.12
23,ACAATACT,0.219
24,GGTAATAA,0.228
25,AATAATCC,0.439
26,ATGTGGCG,-0.018

row,Sequence,PBM E-score
1,GCATGATA,0.109
2,GTTCGAGA,-0.0752
3,AATTTCCC,0.226
4,AAGCGCAT,-0.0621
5,CATTCTGC,0.09
6,GGAACAAA,0.45
7,CAAATATG,0.0991
8,GGGGGTAC,-0.254
9,GGCTTCGA,-0.138
10,ATATCTTG,0.288
11,AACAATAC,0.157
12,CGAAGCGA,-0.0591
13,CTGACTCA,-0.0835
14,AACTCAAT,0.0866
15,GGATTAAC,0.441
16,GCATCGCC,-0.17
17,AGTAGACT,-0.0063
18,CAATATAA,0.284
19,TAAATTGA,0.265
20,CAAGAACC,0.137
21,TAACGATA,0.292
22,AAAAAGTA,0.283
23,ATATATAG,0.332
24,CTTATTTC,0.235
25,GACACACC,-0.0728
26,AGTATATA,0.389

row,Sequence,PBM E-score
1,CCACAGGC,-0.336
2,CTGGCAGA,-0.00651
3,CTTTGGTC,0.0811
4,ACGAATAT,0.295
5,GACCTCCC,-0.249
6,TTAGATAA,0.218
7,TAAAAATA,0.285
8,CCCCCCCC,-0.45
9,ACGATTAA,0.141
10,AGCCAATA,-0.0344
11,ACTCCTCC,-0.182
12,ATACGTGC,-0.058
13,CCACTTGC,-0.0925
14,ACTACTGG,0.017
15,TCCACACA,0.111
16,CTTTTCCC,0.0333
17,ATAACAAG,0.191
18,ATGAAGAG,0.0478
19,AAATAACA,0.11
20,CCGGATGA,0.289
21,ATATTTAC,0.215
22,GATAATAA,0.194
23,AGAACAAA,0.33
24,AAATATGC,0.237
25,GCAAGCGC,-0.00847
26,ATTGAATA,0.305

row,Sequence,PBM E-score
1,AATGATGT,0.17
2,ACATGTTC,0.0642
3,CGTTCTTA,0.0158
4,TATAAACA,0.247
5,CCCAAGAG,-0.146
6,AAGTTAAC,0.224
7,AATTTTTA,0.256
8,ATAATGAT,0.203
9,ACGGAACA,0.298
10,TCCAACGA,-0.0709
11,CCTTGCTA,0.00278
12,CGATCAAC,-0.144
13,ACCATGAC,-0.0754
14,GCCCATCA,-0.178
15,ATATAAAT,0.34
16,ACATCGGG,-0.0939
17,AAATGTTC,0.346
18,ATTTCCTA,0.101
19,AATATACT,0.279
20,GGATAACA,0.0661
21,ATTTTTTC,0.316
22,TCTCCAGA,-0.189
23,GAATTAAC,0.249
24,AATATTCC,0.45
25,AGCAGTGG,0.0536
26,CGATTAAC,0.103

row,Sequence,PBM E-score
1,AAGATAAC,0.0702
2,GATACCCA,0.0285
3,AATTTATA,0.257
4,GACTTAAA,0.0498
5,ATGTATTG,0.266
6,AAGATTAC,0.101
7,ACGGATAT,0.192
8,TATTGGCA,0.0828
9,ACTTCATG,-0.118
10,TCGAATAA,0.193
11,TGCATAAA,0.218
12,AGGAATAA,0.364
13,ACTATTAC,0.134
14,ATAAATCG,0.218
15,GCGCGCGA,0.111
16,AGGAATAT,0.353
17,TATTTCAA,0.338
18,TTCCACAA,0.314
19,AGATTTCC,0.135
20,GGGATTGA,-0.148
21,AGTATATC,0.213
22,CATATTCA,0.0595
23,CCTTTTCC,-0.15
24,CGAATAAC,0.07
25,GAGTAATA,0.334
26,CTTAACTC,0.0941

row,Sequence,PBM E-score
1,ACTAATTC,0.221
2,AACATATA,0.298
3,GCATCGAC,-0.0951
4,AGATTTTA,0.109
5,AGAAATTA,0.352
6,ATTAATCG,0.166
7,ATTTTTTG,0.274
8,ATATAATA,0.34
9,AAACAATA,0.196
10,GTTCCGAA,0.29
11,CATTATTC,0.213
12,CGGTTGGA,0.0125
13,CAATGATA,0.126
14,ACCAACAC,-0.0108
15,TATTAATA,0.101
16,ATCTTTAC,0.203
17,CTGAGCAA,-0.0556
18,ATCGTTAA,0.24
19,ACCATCAT,0.0599
20,TAATATTA,0.342
